Test results as given in PubChem BioAssay (NCATS).
Results filed as inconclusive are left out. The source made the active and inactive calls. Calls follow the shape of the dose curve; as a rule, active = well fitted curve in the direction sought with a large enough effect; inconclusive = small, poorly fitted or top-dose-only effect, or another doubt; inactive = no such curve, though single readings can be large; an effect the other way counts as inactive or inconclusive. Starred links: 1 amine or outer side, 2 acyl side, 3 side chain; linkers in the order of their positions; H or OH if unused. Positions of bridges follow the written chain, without caps; N, C: chain ends. Non-standard residues stand in square brackets, D forms with d. Residues, ends and D or L forms follow the SMILES beside them. Chains are numbered I, II in the order given. Actinocin(9to1) = Cc1c2oc3c(C)ccc(C(=O)[*:1])c3nc-2c(C(=O)[*:2])c(N)c1=O; NMeV = CN[CH](C(=O)O)C(C)C; Sar = CNCC(=O)O

Columns and labels:
[1] = Quantitative High-Throughput drug screen in 47 multiple myeloma cell lines against the NCATS MIPE library collection: ARD_JJKsccE7 cell viability assay (AID 1918929; also: potency is read from the fitted curve at half-maximal effect)
Method in brief: (§1)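 We plated 500 myeloma cells per well, pinned in MIPE 4.0 compounds, and incubated for 48 hours at 37C. ATP was then quantified with CellTiter-Glo, with DMSO and media-only wells defining 100% and 0%.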

[2] = Quantitative High-Throughput drug screen in 47 multiple myeloma cell lines against the NCATS MIPE library collection: Karpas620_DSMZ cell viability assay (AID 1918959); also: nearly all actives have a fitted effect of over 30% in size; also: potency is read from the fitted curve at half-maximal effect
Method in brief: (§2)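 Luminescent ATP measurement with CellTiter-Glo gives viability, scaled between DMSO-only wells (100%) and media-only wells (0%). Cells, 500 per well, faced library compounds for 48 hours at 37C.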

[3] = Quantitative High-Throughput drug screen in 47 multiple myeloma cell lines against the NCATS MIPE library collection: KMM1_JCRB cell viability assay (AID 1918960); also: nearly all actives have a fitted effect of over 30% in size; also: potency is read from the fitted curve at half-maximal effect
Method in brief: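 ATP readout (CellTiter-Glo), 48 h drug incubation, 37 °C/5% CO2, 500 cells per well; normalisation to DMSO (100%) and media-only (0%) controls.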

[4] = Quantitative High-Throughput drug screen in 47 multiple myeloma cell lines against the NCATS MIPE library collection: Karpas417_ECACC cell viability assay (AID 1918961); details: Karpas417 myeloma viability, CellTiter-Glo ATP luminescence, 48 h; viability (% of DMSO): at 45.8 µM (top of the series); also: potency is read from the fitted curve at half-maximal effect
Method in brief: (§3)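 Steps: seed 500 cells per well; pin-transfer MIPE 4.0 library; incubate 48 h at 37C, 5% CO2, humidified; add CellTiter-Glo, 5 min room temperature; read luminescence.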

[5] = Quantitative High-Throughput drug screen in 47 multiple myeloma cell lines against the NCATS MIPE library collection: KHM11_PLB cell viability assay (AID 1918962); also: nearly all actives have a fitted effect of over 35% in size; also: potency is read from the fitted curve at half-maximal effect
Method in brief: as §2

[6] = Quantitative High-Throughput drug screen in 47 multiple myeloma cell lines against the NCATS MIPE library collection: JIM3_ECACC cell viability assay (AID 1918963; also: nearly all actives have a fitted effect of over 35% in size; also: potency is read from the fitted curve at half-maximal effect)
Method in brief: as §2

[7] = Quantitative High-Throughput drug screen in 47 multiple myeloma cell lines against the NCATS MIPE library collection: JIM1_ECACC cell viability assay (AID 1918964; also: potency is read from the fitted curve at half-maximal effect)
Method in brief: as §1

[8] = Quantitative High-Throughput drug screen in 47 multiple myeloma cell lines against the NCATS MIPE library collection: INA6_PLB cell viability assay (AID 1918965; also: nearly all actives have a fitted effect of over 55% in size; also: potency is read from the fitted curve at half-maximal effect)
Method in brief: as §3

[9] = Quantitative High-Throughput drug screen in 47 multiple myeloma cell lines against the NCATS MIPE library collection: JJN3_DSMZ cell viability assay (AID 1918966; also: nearly all actives have a fitted effect of over 50% in size; also: potency is read from the fitted curve at half-maximal effect)
Method in brief: as §1

[10] = Quantitative High-Throughput drug screen in 47 multiple myeloma cell lines against the NCATS MIPE library collection: H1112_PLB cell viability assay (AID 1918967; also: nearly all actives have a fitted effect of over 30% in size; also: potency is read from the fitted curve at half-maximal effect)
Method in brief: as §1

[11] = Quantitative High-Throughput drug screen in 47 multiple myeloma cell lines against the NCATS MIPE library collection: Karpas25_ECACC cell viability assay (AID 1918968; also: nearly all actives have a fitted effect of over 35% in size; also: potency is read from the fitted curve at half-maximal effect)
Method in brief: as §1

[12] = Quantitative High-Throughput drug screen in 47 multiple myeloma cell lines against the NCATS MIPE library collection: KMS12BM_JCRB cell viability assay (AID 1918971); also: nearly all actives have a fitted effect of over 35% in size; also: potency is read from the fitted curve at half-maximal effect
Method in brief: (§4)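 CellTiter-Glo luminescence (ATP) after 48 h compound exposure, 37C/5% CO2; 500 cells/well; MIPE 4.0 approved/investigational drugs pinned in; DMSO = 100%, media only = 0% viability.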

[13] = Quantitative High-Throughput drug screen in 47 multiple myeloma cell lines against the NCATS MIPE library collection: KMS12PE_JCRB cell viability assay (AID 1918972); also: nearly all actives have a fitted effect of over 30% in size; also: potency is read from the fitted curve at half-maximal effect
Method in brief: as §3

[14] = Quantitative High-Throughput drug screen in 47 multiple myeloma cell lines against the NCATS MIPE library collection: KMS26_JCRB cell viability assay (AID 1918975); also: nearly all actives have a fitted effect of over 45% in size; also: potency is read from the fitted curve at half-maximal effect
Method in brief: as §4

[15] = Quantitative High-Throughput drug screen in 47 multiple myeloma cell lines against the NCATS MIPE library collection: MMM1_PLB cell viability assay (AID 1918976); also: nearly all actives have a fitted effect of over 35% in size; also: potency is read from the fitted curve at half-maximal effect
Method in brief: (§5)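 Inhibition of viability over 48 h was scored by ATP content (CellTiter-Glo) in 500-cell wells. Zero and full viability were defined by media-only and DMSO-only wells.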

[16] = Quantitative High-Throughput drug screen in 47 multiple myeloma cell lines against the NCATS MIPE library collection: MOLP8_DSMZ cell viability assay (AID 1918977); also: nearly all actives have a fitted effect of over 45% in size; also: potency is read from the fitted curve at half-maximal effect
Method in brief: as §5

[17] = Quantitative High-Throughput drug screen in 47 multiple myeloma cell lines against the NCATS MIPE library collection: NCIH929_DSMZ cell viability assay (AID 1918978); also: nearly all actives have a fitted effect of over 35% in size; also: potency is read from the fitted curve at half-maximal effect
Method in brief: as §5

[18] = Quantitative High-Throughput drug screen in 47 multiple myeloma cell lines against the NCATS MIPE library collection: KMS27_JCRB cell viability assay (AID 1918970); details: KMS27 myeloma cells, CellTiter-Glo ATP viability, 48 h; viability (% of DMSO): at 45.8 µM (top of the series); also: nearly all actives have a fitted effect of over 30% in size; also: potency is read from the fitted curve at half-maximal effect
Method in brief: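 KMS27_JCRB myeloma cells, 500 per well, exposed 48 h at 37 C, 5% CO2 to MIPE 4.0 compounds. Viability from ATP by CellTiter-Glo luminescence, normalized to DMSO (100%) and medium-only (0%) wells.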

[19] = Quantitative High-Throughput drug screen in 47 multiple myeloma cell lines against the NCATS MIPE library collection: KMS20_JCRB cell viability assay (AID 1918973); also: nearly all actives have a fitted effect of over 45% in size; also: potency is read from the fitted curve at half-maximal effect
Method in brief: as §1

[20] = Quantitative High-Throughput drug screen in 47 multiple myeloma cell lines against the NCATS MIPE library collection: KMS21BM_JCRB cell viability assay (AID 1918974); details: ATP luminescence, 48 h; viability: at 45.8 µM (top of the series)
Method in brief: as §1

CC(C)(O)Cn1c(NC(=O)c2ccc(-c3cn[nH]c3)s2)nc2cc(CN3CCOCC3)ccc21
active: Potency [1] 469 nM | Potency [2] 662 nM | Potency [3] 743 nM | Potency [4] 118 nM | Potency [5] 296 nM | Potency [6] 1320 nM | Potency [7] 418 nM | Potency [8] 833 nM | Potency [9] 1320 nM | Potency [10] 2640 nM | Potency [11] 935 nM | Potency [12] 2350 nM | Potency [13] 469 nM | Potency [14] 2090 nM | Potency [15] 2090 nM | Potency [16] 1180 nM | Potency [17] 1660 nM

Cc1c2oc3c(C)ccc(C(=O)NC4C(=O)NC(C(C)C)C(=O)N5CCCC5C(=O)N(C)CC(=O)N(C)C(C(C)C)C(=O)OC4C)c3nc-2c(C(=O)NC2C(=O)NC(C(C)C)C(=O)N3CCCC3C(=O)N(C)CC(=O)N(C)C(C(C)C)C(=O)OC2C)c(N)c1=O (stereo not drawn) (I: TVP[Sar][NMeV] / II: TVP[Sar][NMeV]; ester I:1-I:C, II:1-II:C; linker I:N-II:N via Actinocin(9to1); configuration not given here)
inactive: Potency [1] | Potency [2] | Potency [3] | Potency [4] | Potency [5] | Potency [6] | Potency [7] | Potency [9] | Potency [10] | Potency [11] | Potency [18] | Potency [12] | Potency [13] | Potency [19] | Potency [20] | Potency [14] | Potency [15] | Potency [16] | Potency [17]

CCS(=O)(=O)Nc1ccc2[nH]c(O)c(C(=Nc3ccc(CN4CCCCC4)cc3)c3ccccc3)c2c1
active: Potency [1] 469 nM | Potency [2] 1480 nM | Potency [3] 3720 nM | Potency [4] 105 nM | Potency [5] 418 nM | Potency [6] 209 nM | Potency [7] 59 nM | Potency [8] 469 nM | Potency [9] 743 nM | Potency [10] 4690 nM | Potency [11] 235 nM | Potency [18] 132 nM | Potency [12] 13200 nM | Potency [13] 148 nM | Potency [19] 296 nM | Potency [14] 469 nM | Potency [15] 209 nM | Potency [17] 105 nM

c1cc(CN2CCCNCCNCCCNCC2)ccc1CN1CCCNCCNCCCNCC1
inactive: Potency [1] | Potency [2] | Potency [3] | Potency [5] | Potency [6] | Potency [8] | Potency [10] | Potency [12] | Potency [14]
active: viability (% of DMSO) [4] 134%

CO[C@@H]1[C@@H](O)[C@H](O)[C@@H](n2c3c(Cl)cccc3c3c4c(c5c6cccc(Cl)c6[nH]c5c32)C(=O)NC4=O)O[C@@H]1CO
active: Potency [1] 5260 nM | Potency [2] 1480 nM | Potency [3] 264 nM | Potency [4] 1320 nM | Potency [5] 1180 nM | Potency [6] 1480 nM | Potency [7] 526 nM | Potency [8] 187 nM | Potency [9] 9350 nM | Potency [10] 418 nM | Potency [11] 590 nM | Potency [18] 118 nM | Potency [12] 469 nM | Potency [13] 743 nM | Potency [14] 2640 nM | Potency [15] 5900 nM | Potency [16] 2350 nM | Potency [17] 833 nM

Cc1cnn(C)c1C(=O)Nc1cc(Nc2ccc3c(C=Cc4ccccn4)n[nH]c3c2)ccc1F
active: Potency [1] 4180 nM | Potency [2] 20900 nM | Potency [3] 1660 nM | Potency [5] 18700 nM | Potency [6] 5260 nM | Potency [7] 10500 nM | Potency [9] 23500 nM | Potency [10] 8330 nM | Potency [11] 4690 nM | Potency [18] 2640 nM | Potency [13] 2960 nM | Potency [14] 33200 nM | Potency [15] 13200 nM | Potency [17] 14800 nM

COc1cccc2c1C(=O)c1c(O)c3c(c(O)c1C2=O)C[C@@](O)(C(=O)CO)C[C@H]3O[C@H]1C[C@H](N)[C@H](O)[C@H](C)O1
active: Potency [1] 2960 nM | Potency [2] 1050 nM | Potency [3] 1870 nM | Potency [4] 1320 nM | Potency [6] 332 nM | Potency [7] 1050 nM | Potency [9] 132 nM | Potency [10] 372 nM | Potency [11] 118 nM | Potency [18] 743 nM | Potency [12] 166 nM | Potency [13] 1480 nM | Potency [14] 296 nM | Potency [15] 148 nM | Potency [16] 187 nM | Potency [17] 93.5 nM

CCOC(=O)[C@@H](N)Cc1ccc(-c2cc(O[C@H](c3ccc(Cl)cc3-n3ccc(C)n3)C(F)(F)F)nc(N)n2)cc1
active: Potency [1] 9350 nM | Potency [2] 9350 nM | Potency [3] 11800 nM | Potency [4] 9350 nM | Potency [6] 20900 nM | Potency [7] 6620 nM | Potency [8] 23500 nM | Potency [9] 18700 nM | Potency [10] 10500 nM | Potency [11] 18700 nM | Potency [12] 20900 nM | Potency [13] 10500 nM | Potency [14] 18700 nM | Potency [15] 11800 nM | Potency [16] 11800 nM | Potency [17] 18700 nM

O=C(C=CC#Cc1cccc(NS(=O)(=O)c2ccccc2)c1)NO
active: Potency [1] 1180 nM | Potency [2] 1870 nM | Potency [3] 526 nM | Potency [5] 2350 nM | Potency [6] 5260 nM | Potency [7] 1320 nM | Potency [8] 743 nM | Potency [9] 2350 nM | Potency [10] 2960 nM | Potency [11] 833 nM | Potency [12] 1480 nM | Potency [13] 1180 nM | Potency [19] 2350 nM | Potency [14] 3320 nM | Potency [16] 935 nM | Potency [17] 1180 nM

O=C(c1ccc(F)cc1)N1CCC[C@H](c2nc(-c3ccc(F)cc3)no2)C1
inactive: Potency [1] | Potency [2] | Potency [3] | Potency [4] | Potency [7] | Potency [8] | Potency [9] | Potency [10] | Potency [11] | Potency [13] | Potency [19] | Potency [14] | Potency [16] | Potency [17]
